Screens (PubChem)
HCMV inh: human cytomegalovirus inhibition | activity change, negative = inhibition, % at 57.5 µM | 410,000 compounds, 4.5% hits | HFF cells, HCMV-luciferase reporter, 72 h; active compounds read low; in the data active = activity change below about -60%; inconclusive = no clear call, values can overlap the other calls; inactive = above about -39%
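Screen run at 2 compound doses on HFFs infected with reporter HCMV, MOI 1 PFU/cell. Luciferase activity from cell lysates at 72 h post infection gave inhibition relative to buffer-only and Salinomycin wells.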
Marburg entry inh: Marburg virus entry inhibition; Marburg virus pseudotyped entry inhibition, cell reporter; Potency, µM (top dose mostly 37.8 µM), without a hit: at the top dose activity change, negative = inhibition, most hits filed as inhibitors; 300,000 compounds, 1.8% hits; calls by dose curve; tested in HEK293 cells; also: potency is read from the fitted curve at half-maximal effect
Lassa entry inh: Lassa virus entry inhibition | Lassa virus pseudotype entry inhibition, cell reporter | AID 540256 | 300,000 compounds, 1.2% hits | Potency, µM (highest dose often 37.9 µM), without a hit: top-dose activity change, negative = inhibition, usual class: inhibitors; calls by dose curve; tested in HEK293 cells; also: potency is read from the fitted curve at half-maximal effect; nearly all actives have a fitted effect of over 50% in size
FMDV inh: blocks foot and mouth disease virus; 410,000 compounds, 1.2% hits; FMDV antiviral cell-based qHTS; Potency, µM (doses to about 57.9 µM), inactives show top-dose activity change, negative = inhibition, hits mostly inhibitors; calls by dose curve; tested in HEK293T cells; also: read-out not given here; potency is read from the fitted curve at half-maximal effect; nearly all actives have a fitted effect of over 45% in size
Vaccinia mCherry: vaccinia inhibition (mCherry reporter). Potency, µM (highest dose often 36.5 µM), inactives show at the highest dose activity change, negative = inhibition, actives largely listed as inhibitors. 310,000 compounds, 0.63% hits. Vaccinia virus mCherry reporter infection, fluorescence; calls by dose curve; tested in A549 cells; also: potency is read from the fitted curve at half-maximal effect; nearly all actives have a fitted effect of over 35% in size
VACV Venus inh: inhibitors of vaccinia virus (Venus reporter). Potency, µM (titrated, usually from 36.5 µM), inactives show top-dose activity change, negative = inhibition, actives largely listed as inhibitors. Vaccinia virus Venus reporter expression, fluorescence. AID 720580. 330,000 compounds, 0.46% hits; calls by dose curve; tested in A549 cells; also: potency is read from the fitted curve at half-maximal effect; nearly all actives have a fitted effect of over 30% in size
* hit, by the source's call; [ ] = another dose, or the depositor's remark. Only some compounds are listed: those with a hit (about 6.5% of all), similar ones and a draw of the others. % is scaled to controls: 0 for no effect and ±100 for the full control effect.

Screening CC1=C(C(=O)Nc2cccc(C(F)(F)F)c2)C2(CCCCCC2)OC1=O returned HCMV inh 0, Lassa entry inh -1%[46.1 µM], FMDV inh -5%, Vaccinia mCherry -9% and VACV Venus inh -22%.
For CN1CCc2c(sc(NC(=O)c3ccc([N+](=O)[O-])o3)c2C(N)=O)C1 the results were HCMV inh -104*, Marburg entry inh inconclusive, Lassa entry inh inconclusive, FMDV inh -6%, Vaccinia mCherry inconclusive and VACV Venus inh 2.2µM*.
Screening Cc1cccc(-n2ncc3c(N(C)C4CCCCC4)ncnc32)c1 returned HCMV inh -78*, FMDV inh 18µM*, Vaccinia mCherry inactive and VACV Venus inh -21%.
Screening Cc1cc(C)cc(N(CCC(=O)O)S(=O)(=O)c2ccc(Cl)cc2)c1 returned HCMV inh -69*, Marburg entry inh -5%, Lassa entry inh 7%, FMDV inh -4%, Vaccinia mCherry -12% and VACV Venus inh -5%.
CCCCn1cnc2c(c(-c3ccccc3)c(-c3ccccc3)n2Cc2ccco2)c1=N was read as HCMV inh -15, Marburg entry inh -35%, Lassa entry inh -20%, FMDV inh -23%, Vaccinia mCherry inactive and VACV Venus inh -20%.
COc1ccc(CN2CCN(C(=O)C3CCC(CNS(=O)(=O)c4ccccc4)CC3)CC2)c(OC)c1OC (configuration not stated) was read as HCMV inh -102*, Marburg entry inh inconclusive, Lassa entry inh -7%[46.1 µM], FMDV inh inconclusive, Vaccinia mCherry inactive and VACV Venus inh -15%.
NCCCC(O)(P(=O)(O)O)P(=O)(O)O was read as FMDV inh 3%, Vaccinia mCherry -12% and VACV Venus inh -11%.
`CCOc1cc(/C=C2\C(=O)ON=C2c2ccccc2)cc(Br)c1O` gave HCMV inh -22, Marburg entry inh 2%[46.1 µM], Lassa entry inh -3%, FMDV inh 11µM*, Vaccinia mCherry 5% and VACV Venus inh 61%.
For N/C(Cc1ccc(Cl)cc1)=N\OC(=O)c1ccc2ccccc2c1 the results were HCMV inh 10, Marburg entry inh 2.8µM*, Lassa entry inh inconclusive, FMDV inh -10%, Vaccinia mCherry -12% and VACV Venus inh -5%.
For Cc1ccc(CCNS(=O)(=O)c2c(C)nc3sc(C)c(C)n3c2=O)cc1 the results were HCMV inh 2, Lassa entry inh 27%[46.1 µM], FMDV inh -12%, Vaccinia mCherry -13% and VACV Venus inh -13%.
For COc1ccc(NC(=O)Cn2c(=O)n(-c3cccc(C(F)(F)F)c3)c(=O)c3sccc32)cc1 the results were HCMV inh -33, Marburg entry inh inconclusive, Lassa entry inh 19%[46.1 µM], FMDV inh -24%, Vaccinia mCherry -23% and VACV Venus inh -22%.
Cc1ccc(C)c(CN2C(=O)c3ccccc3S(=O)(=O)c3ccc(C(=O)N4CCOCC4)cc32)c1 was read as HCMV inh inconclusive, Marburg entry inh 7%[46.1 µM], Lassa entry inh -12%[46.1 µM], FMDV inh 13%, Vaccinia mCherry -4% and VACV Venus inh -6%.
`CC(=O)c1ccc(F)c(-c2cc(C)cc3c2OC(CNC(=O)c2csc(C)n2)C3)c1` (configuration not stated) gave FMDV inh -17%, Vaccinia mCherry -19% and VACV Venus inh -15%.
`CN(C)c1ccc([C@H]2[C@@H]3C(=O)N(c4ccc(C(=O)O)cc4)C(=O)[C@H]3ON2c2ccccc2)cc1` gave Marburg entry inh -1%[46.1 µM].
COc1cc(C(C(=O)NC2CCCCC2)N(Cc2cccs2)C(=O)Cc2c[nH]c3ccccc23)cc(OC)c1OC (configuration not stated) was read as HCMV inh -79*, Marburg entry inh -32%, Lassa entry inh -17% and FMDV inh inconclusive.
Screening Cc1cccc(-c2nc(CSCC(=O)N3CCN(c4cccc(C)c4C)CC3)c(C)o2)c1 returned HCMV inh -65*, Lassa entry inh 7%[46.1 µM], FMDV inh inconclusive, Vaccinia mCherry -8% and VACV Venus inh -10%.
For CN(C)C(CNc1ncnc2sc3c(c12)CCCCC3)c1ccco1 (configuration not stated) the results were HCMV inh -68*, Marburg entry inh inconclusive, Lassa entry inh -21%, FMDV inh inconclusive, Vaccinia mCherry -9% and VACV Venus inh -5%.
`COc1ccc(N2C(=O)[C@@H]3[C@@H](C2=O)[C@@H]2C=C[C@H]3C23CC3)c(OC)c1` gave Marburg entry inh 14%[46.1 µM].
For O=C(CSc1ccccn1)N1CCN(c2ccccc2)CC1 the results were HCMV inh 38, Marburg entry inh 16%, Lassa entry inh 4% and FMDV inh 37%.
Screening CC1CCC2(C(=O)O)CCC3(C)C(=CCC4C3(C)CCC3[C@@]4(C)CC(O)C(O)[C@@]3(C)CO)C2C1C (some centres not stated) returned FMDV inh -5%, Vaccinia mCherry -1% and VACV Venus inh 1%.
Screening COc1cc(CC(NC(C)=O)C(=O)NC2CCN(S(=O)(=O)c3ccc(NC(C)=O)cc3)CC2)cc(OC)c1 (configuration not stated) returned HCMV inh -72*, Marburg entry inh 11%[46.1 µM], FMDV inh 0%, Vaccinia mCherry 0% and VACV Venus inh -12%.
For O=C(Cc1cccs1)N1CCC(c2nc3c(nnn3Cc3ccc(F)cc3)c(=O)[nH]2)CC1 the results were HCMV inh -95*, Marburg entry inh -6%, Lassa entry inh -9% and FMDV inh -13%.
For CC1=CC(C)CC(C)OC(=O)CC(c2ccc(O)cc2)NC(=O)C(Cc2c(Br)[nH]c3ccccc23)N(C)C(=O)C(C)NC(=O)C(C)C1 (configuration not stated) the results were HCMV inh -98*, Marburg entry inh 0.32µM*, Lassa entry inh 0.4µM*, FMDV inh -27%, Vaccinia mCherry 32µM* and VACV Venus inh 35µM*.
`COC(=O)N1C(=O)[C@](c2ccccc2)(C(C)C)N1C(=O)OC` gave HCMV inh 19, FMDV inh -26%, Vaccinia mCherry inconclusive and VACV Venus inh -26%.
`CCCOc1ncnc2c1[nH]c1ccccc12` gave HCMV inh -85*, Marburg entry inh -12%, Lassa entry inh -17% and FMDV inh inconclusive.
For COc1ccccc1N1CCN(C[C@@H](C(=O)NC(C)(C)C)c2ccccc2)CC1 the results were FMDV inh 1%.
COC(=O)c1c(C)oc2ccc(NS(=O)(=O)c3cc(OC)ccc3OC)cc12 was read as HCMV inh -62*, Marburg entry inh inconclusive, Lassa entry inh inconclusive, FMDV inh inconclusive, Vaccinia mCherry inconclusive and VACV Venus inh inconclusive.
Screening Cn1cc(S(=O)(=O)c2cccc(Cl)c2)c(=O)c2cc(F)c(N3CCCCC3)cc21 returned HCMV inh -61*, Lassa entry inh -2%[46.1 µM], FMDV inh 1%, Vaccinia mCherry -3% and VACV Venus inh -14%.
`COc1ccc2c(c1)nc(N)n2Cc1ccccc1` gave HCMV inh -31, Marburg entry inh inconclusive, Lassa entry inh -11%, FMDV inh 0%, Vaccinia mCherry -6% and VACV Venus inh -16%.
Cc1c(C)c2c(c(C)c1O)CC[C@@](C)(CCC[C@H](C)CCC[C@H](C)CCCC(C)C)O2 was read as HCMV inh 104, FMDV inh -19%, Vaccinia mCherry -2% and VACV Venus inh -18%.
COc1ccc(NC(=O)c2cccc(OC(=S)N3CCOCC3)c2)cc1 was read as HCMV inh -6 and FMDV inh -20%.
For COc1ccc(C(=O)OCc2cc(=O)n3nc(C4CC4)sc3n2)cc1OC the results were HCMV inh -8, Lassa entry inh 27%[46.1 µM], FMDV inh -14%, Vaccinia mCherry -8% and VACV Venus inh -9%.
`COc1ccc(C2C(C#N)=C(N)Oc3cc(N)ccc32)cc1` (configuration not stated) gave HCMV inh -12 and FMDV inh 9%.
For Cc1ccc(Cn2cnc3ccccc32)cc1C the results were HCMV inh -63*, Marburg entry inh -13%, Lassa entry inh -1%, FMDV inh inconclusive, Vaccinia mCherry -5% and VACV Venus inh -9%.
